# Anthrax LF inh2 = Bacillus anthracis LF protease inhibitors, primary screen, biochemical, multiplex microsphere, MLPCN library | multiplex microsphere protease cleavage assay | inhibition, % at 10 µM | actives 0.12% (n = 360,000) | Lethal factor (Bacillus anthracis), P15917; note: plate controls were buffer without enzyme for full effect and enzyme alone for no effect
# Bead autofluor = flagged as autofluorescent in microsphere protease counterscreen. fluorescence intensity (no concentration beside the values). actives 3.1% (n = 360,000). compound autofluorescence counterscreen, microsphere flow cytometry; hits give high values; in the data active = fluorescence intensity above about 16000; inconclusive = no clear call, values can overlap the other calls
# BJeLR lethal = MLPCN primary cell-based screen for lethality selective to Ras in HRASV12 cells | inhibition, % (concentration not given with the values) | BJeLR (HRASV12) viability, CellTiter-Glo ATP luminescence, 48 h | AID 1554, 2009 | actives 0.17% (n = 300,000); in the data active = inhibition above about 50%; inconclusive = no clear call, values can overlap the other calls
# BoNT-F LC inh = BoNT/F light chain protease inhibitors, primary screen, biochemical, flow cytometry, MLPCN library; AID 588497, 2011; Botulinum neurotoxin type F light chain protease (Clostridium botulinum); actives 0.22% (n = 360,000); inhibition, % at 10 µM; Multiplex microsphere protease cleavage assay; in the data active = inhibition above about 35%, passing the limit was not always enough; inconclusive = no clear call, values can overlap the other calls; note: plate controls were buffer without enzyme for full effect and enzyme alone for no effect
# BoNT A protease = BoNT/A light chain protease inhibitors, primary screen, biochemical, flow cytometry, MLPCN library; multiplex microsphere protease substrate cleavage; AID 588499, 2011; actives 0.17% (n = 360,000); inhibition, % at 10 µM; Botulinum neurotoxin type A light chain protease (Clostridium botulinum A str. ATCC 3502); note: plate controls were buffer without enzyme for full effect and enzyme alone for no effect
# * hit, by the source's call; ? = inconclusive; / = not tested or not shown. Hits are enriched below; roughly 3.5% of the tested compounds scored in any of these assays. Cut-off read from the data, not from the text of the source, unless noted: active = inhibition above about 30%; inconclusive = no clear call, values can overlap the other calls; inactive = below that.
SMILES,Anthrax LF inh2,Bead autofluor,BJeLR lethal,BoNT-F LC inh,BoNT A protease
CCC(CC)C(=O)c1c[nH]c(C(=O)N2CCN(c3ccccc3F)CC2)c1,-0.9,4463,-8.9,3.8,-1.7
COc1ccc(-n2c(SCC(N)=O)nnc2-c2ccccc2F)cc1,0.2,16562*,-1.4,-1.5,0.1
O=C(O)C1C(c2ccccc2)C(C(=O)Oc2ccccc2)C1c1ccccc1 (configuration not stated),0.1,24658*,-8.2,-5.5,-1.5
COc1ccc(C2C(=O)N(C3CCCCC3)CC(=O)N2C2CCCCC2)cc1 (configuration not stated),-3.8,9530,-1.4,-4.3,-0.2
N#CCCn1cc(C(N)=O)c(-c2ccc3ccccc3c2)n1,18.7,3976,0.2,-28.4,0.7
COc1cnc(-c2ccccn2)nc1Sc1ccccc1Cl,-4.1,16715*,6.2,-5.6,-2.0
COc1nc(N)c(S(=O)(=O)c2ccccc2C)cc1C#N,-6.0,19846*,4.2,9.9,8.7
O=C(Nc1ccnc(-c2cccnc2)n1)c1ccccc1Cl,-0.4,2794,2.9,-5.7,-0.4
CC1=CC(C)(C)N=C(Nc2nc(C)c3cc(C)cc(C)c3n2)N1,-3.4,6348,0.3,0.7,0.1
CCOC(=O)c1ccc(N2C(=O)c3n[nH]c(C)c3C2c2ccco2)cc1 (configuration not stated),5.1,3064,3.4,8.1,-0.2
Nc1nn(S(=O)(=O)c2ccccc2)cc1-c1cccc([N+](=O)[O-])c1,-10.3,4249,2.1,5.0,0.2
COc1ccccc1N1CCN(C(=O)CCC(=O)O)CC1,-1.0,5048,1.5,-8.1,-0.8
Cn1c(-c2ccc3c(c2)OCO3)cnc1NCc1cccc(Cl)c1,-0.1,9450,-2.3,8.6,0.6
Cn1c(SCC(=O)Nc2nccs2)nnc1-c1ccc(S(=O)(=O)N2CCCC2)cc1,-0.3,19176*,-7.6,5.9,3.6
CCOC(=O)C(=CNc1cccc(N)n1)C(=O)OCC,-10.3,20625*,-8.2,-1.5,-0.7
C=CCN1C(=O)[C@]2(c3ccccc31)C1CCCC=C1C(C#N)=C(N)C2(C#N)C#N (some centres not stated),-8.1,20366*,1.3,-2.5,?
CCN(CC)CCNC(=O)c1ccc(NC(=O)c2ccc(-n3cncn3)c([N+](=O)[O-])c2)cc1,-6.9,2861,/,-19.1,-1.6
CN(Cc1ccccc1)C(=O)c1csc([C@@H]2C[C@H](O)[C@@H](CO)O2)n1,1.5,3700,/,-1.7,0.2
Cc1cc(C)cc(NC(=O)CSc2nnc(-c3ccccc3C)o2)c1,-8.2,19314*,5.5,-0.5,?
CCC(=O)N1N=C(c2ccc(NS(C)(=O)=O)cc2)CC1c1ccc(C)cc1 (configuration not stated),-8.5,19251*,/,14.6,?
COc1cc(CNc2ncnc3c2ncn3[C@H]2CN(Cc3ccncc3)C[C@@H](CO)O2)cc(OC)c1OC,3.2,3734,/,0.3,0.2
COc1cc2[nH]c(=S)n(N(C(C)=O)C(C)=O)c(=O)c2cc1OC,0.4,22631*,5.7,1.0,2.2
COc1cc(C(=O)Nc2nc(OC)c(-c3ccccc3)c(OC)n2)cc(OC)c1OC,5.0,6250,-4.1,-0.4,0.3
CN(C)c1ccc(C(=O)C=Cc2ccc([N+](=O)[O-])cc2)cc1,0.4,3795,/,-3.6,1.0
O=C(CSc1nnc(-c2ccccc2Cl)o1)Nc1ccc2c(c1)OCCO2,-4.1,19436*,5.3,0.2,1.2
SMILES,Anthrax LF inh2,Bead autofluor,BJeLR lethal,BoNT-F LC inh,BoNT A protease
COc1ccc(N2CCc3c(C)nc4c(OC)cccc4c32)cc1,-0.4,4379,37.2,-0.8,0.2
CCOC(=O)c1c2c3c(cccc3n(C)c1=O)C(=O)c1ccccc1-2,-8.9,2922,-15.3,40.3*,26.2
COC(=O)c1ccccc1NC(=O)c1cc(-c2cccs2)on1,-1.1,20518*,-1.0,1.9,0.7
CCOc1ccccc1NC(=O)Nc1c(C)n(-c2ccccc2)c(=O)n1C,-5.2,20830*,-9.1,1.9,3.0
Cc1cccc(C)c1NC(=O)Cn1nnc(-c2ccc(N3CCOCC3)cc2)n1,-1.7,20925*,-2.4,-2.9,-1.7
CC1(C)Cc2c(sc3nc(-c4cccs4)n(N)c(=O)c23)CO1,0.0,21380*,1.9,6.5,?
